Test results: PubChem BioAssay (NCI)
This is part of a sample that, as a whole, favours compounds with a hit. Of some 83,000 tested, about 20% had one in any assay.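 Treatment: one concentration, 48 hours, 96-well format. Scoring: percent growth, with anything below 10 considered active.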 A number with no mark means an inactive call. Activity calls are given as the source filed them.

What was measured:
Test in all cases: NCI-60 one-dose screen, 48 h (100 = growth as untreated, 0 = no growth, -100 = all killed)
Conditions in all cases: 10 µM unless noted
NCI-H23 lung = test system: NCI-H23 lung
NCI-H226 lung = test system: NCI-H226 lung
NCI-H322M lung = test system: NCI-H322M lung
HOP-62 NSCLC = test system: HOP-62 NSCLC
NCI-H460 lung = test system: NCI-H460 lung
HOP-92 NSCLC = test system: HOP-92 NSCLC
NCI-H522 lung = test system: NCI-H522 lung
A549/ATCC NSCLC = test system: A549/ATCC NSCLC
786-0 renal = test system: 786-0 renal
COLO 205 colon = test system: COLO 205 colon

| Structure (SMILES) | growth (NCI-H23 lung) | growth (NCI-H226 lung) | growth (NCI-H322M lung) [%] | growth (HOP-62 NSCLC) | growth (NCI-H460 lung) | growth (HOP-92 NSCLC) | growth (NCI-H522 lung) | growth (A549/ATCC NSCLC) | growth (786-0 renal) | growth (COLO 205 colon) |
| --- | --- | --- | --- | --- | --- | --- | --- | --- | --- | --- |
| C=C(C)[C@@H]1CC[C@]2(C(=O)N3CCN(C)CC3)CC[C@]3(C)[C@H](CC[C@@H]4[C@@]5(C)CCC(=O)C(C)(C)[C@@H]5CC[C@]43C)[C@@H]12 | 89.9% | 88.5% | 91.5 | 86.4% | 21% | 52.8% | 85.1% | 85.1% | 71.1% | 72.4% |
| CCOC(=O)c1cnc2c(cnn2CC)c1NN=C(C)C | 96.5% | 86.6% | 94.6 | 76.6% | 106% | 73.9% | 74.4% | 96.2% | 86.5% | 113% |
| CC(=O)OCC(=O)C1(O)C(C)CC2C3C=C(C)C4=Cc5c(cnn5-c5ccccc5)CC4(C)C3C(O)CC21C (stereo not given) | 8.49% (active) | 43.2% | 57.9 | 7.4% (active) | 6.3% (active) | -0.484% (active) | 4.55% (active) | 24.5% | -39.2% (active) | -70.1% (active) |
| Cc1n[nH]c(C)c1-c1c(C)n[nH]c1C | 8.62% (active) | 56.2% | 28.6 | 34.5% | -35.1% (active) | -3.52% (active) | -8.26% (active) | 11.9% | 6.23% (active) | -21.6% (active) |
| Cc1cn(-c2cc(C(=O)Nc3cccc(C#Cc4cccc5[nH]nc(N)c45)c3)cc(C(F)(F)F)c2)cn1 | 44.1% | 33.1% | 68.4 | 45.1% | 40.6% | 26.4% | 51.7% | 63.2% | 66.7% | 13.8% |
| CC[N+](CC)(CCCC(C)[N+]1(Cc2ccccc2)C(C)=CC=C1C)Cc1ccccc1 (stereo not given) | 72.3% | 81.2% | 96.7 | 98.1% | 97% | 55.3% | 75% | 100% | 99.5% | 67.9% |
| c1ccc(Cn2nc3c(c2-c2ccccc2)-c2oncc2CC3)cc1 | 87.5% | 103% | 113 | 105% | 102% | 62.3% | 76% | 90.5% | 105% | 113% |
| O=C(O)C(/C=C/c1ccco1)=N\Nc1nc(-c2ccc(Cl)cc2)cs1 | 57.7% | 84% | 68.5 | 46.4% | 37.6% | 51.8% | 39.4% | 51.4% | 51.8% | 94.6% |
| O=S(=O)(NCCNc1nccc(-c2c(-c3ccc(F)c(O)c3)nc3occn23)n1)c1ccccc1 | 55.1% | 92.1% | 72.7 | 76.9% | 29.7% | 43.7% | 55.2% | 45.8% | 88.5% | 40.6% |
| CCCCCCCCCCCCCCCC(=O)OC[C@@]1(O)C[C@@]23CC[C@@H]4C(C)(C)[C@H](O)CC[C@@]4(C)[C@@H]2CC[C@H]1C3 | 98% | 99.2% | 114 | 101% | 107% | 113% | 91.2% | 104% | 0.227% (active) | 115% |
| CC(=O)Nc1ccc(S(=O)(=O)NC2CCCCC2)cc1 | 99.9% | 86.6% | 96.5 | 96.3% | 102% | 89.3% | 92% | 93.3% | 99.8% | 103% |
| O=c1[nH]c2c(s1)CCCC2CN1CCCCC1 (stereo not given) | 96.5% | 95.1% | 112 | 83.7% | 106% | 104% | 89.5% | 80.4% | 96.2% | 98.4% |
| CN1CCN(Cc2ccc(NC(=O)c3cncc(C#Cc4cnccc4C(F)(F)F)c3)cc2C(F)(F)F)CC1 | 67.9% | 47.8% | 107 | 80.5% | 71.6% | 55.6% | 79.4% | 94% | 89.7% | 44.4% |
| COC(=O)CCCCCCCCC1(C)C=CC(C(C)O)=CC1 (stereo not given) | 96.2% | 97% | 109 | 101% | 111% | 93.2% | 89% | 94% | 108% | 111% |
| COc1ccncc1C#Cc1cncc(C(=O)Nc2ccc(CN3CCN(C)CC3)c(C(F)(F)F)c2)c1 | 28% | 3.6% (active) | 37.3 | 38.9% | 8.17% (active) | -2.19% (active) | 30.9% | 36.9% | 46.9% | 4.09% (active) |
| COc1cccc(C(Cc2ccccc2)Nc2ccccc2)c1OC (stereo not given) | 92.1% | 91.3% | 101 | 92.6% | 101% | 77.5% | 65.6% | 81.4% | 95.5% | 105% |
| CC(=O)N1c2ccccc2NC2=C(C(=O)N(Cc3ccccc3)C2(C)C)C1c1ccco1 (stereo not given) | 20.9% | 65.7% | 44.6 | 33.1% | 4.83% (active) | 21.1% | 21.8% | 22% | 21.4% | 16.8% |
| c1ccc(N2N=C(c3cccc(Nc4ccncc4)c3)CC2c2ccc3c(c2)OCO3)cc1 (stereo not given) | 61.1% | 77.7% | 42.7 | 23.5% | -48.5% (active) | 25.6% | 17.9% | 21.1% | 81% | -53% (active) |
| O=[N+]([O-])c1cccc(-c2nc(-c3ccc(Cl)cc3Cl)cn2-c2ccccc2)c1 | 20.8% | 18% | 157 | -75.4% (active) | -76.4% (active) | 12.6% | 12.8% | -32.9% (active) | -99.5% (active) | -36.5% (active) |
| COc1ccc(NC(=O)c2sc3nc(C)c(C(=O)c4ccc(OC)cc4)cc3c2N)cc1 | 73.9% | 87.9% | 40.3 | 43% | 9.29% (active) | 67.3% | 40.7% | 24.6% | 59.9% | 42.9% |
| Cc1c(C2=CCCCC2)c2ccccn2c1C(=O)c1cccc(S(=O)(=O)N2CCOCC2)c1 | 75.6% | 93.2% | 80.7 | 70% | 92.7% | 53.9% | 68.1% | 69.4% | 51% | 102% |
| Nc1c(C(=O)Nc2cccc3ccncc23)sc2nc3c(cc12)C(=O)CCC3 | 58.1% | 73.8% | 72.3 | 62.8% | 11.6% | 69.6% | -15.7% (active) | 38.6% | 44.5% | 28.2% |
| COc1ccc(/C=C/C(=O)c2ccc(Nc3ncnc4ccccc34)cc2)cc1OC | 73.3% | 104% | 92.4 | 92.8% | 83.8% | 74% | 92.7% | 68.3% | 79.2% | 109% |
| O=C(c1ccccc1)N1N=C(c2ccc(-n3ccc(C(F)(F)F)n3)cc2)CC1c1ccc[nH]1 (stereo not given) | 96.4% | 95.1% | 80.6 | 105% | 100% | 113% | 76.5% | 82% | 87.3% | 101% |
| COc1nc(N)nc(-n2c(-c3ccc(C)cc3)nc3ccccc32)c1NCc1ccc(C)cc1 | 95.6% | 89% | 90.2 | 86.5% | 105% | 78.2% | 79.9% | 78.4% | 90.3% | 108% |
| CS(=O)(=O)c1ccc(-c2cc3c(oc2=O)-c2ccccc2OC3O)cc1 (stereo not given) | 90.3% | 74.7% | 107 | 94.9% | 91.7% | 38.1% | 92.7% | 104% | 88.7% | 114% |
| CC(C)C1C2=C(NCCN1C(=O)Cc1ccccc1)C(C)(C)N(Cc1ccccc1)C2=O (stereo not given) | 97.4% | 104% | 99.2 | 91.9% | 104% | 93.6% | 93.6% | 100% | 97.3% | 100% |
